The values below come from PubChem BioAssay AID588727 (Southern Research Specialized Biocontainment Screening …, 2011).

The nature of the test: inhibitors of VEEV TC-83 cytopathic effect, confirmation, Vero cells (AID 588727). The conditions noted are these: VEEV TC-83 cytopathic effect inhibition, at 20 µM.
Setting [1] is: stronger effect = higher value unless noted.
Where [2] appears, read: measured here: 10K pilot screen inhibition, stronger effect = higher value.

Hit rate of the full screen: of about 350,000 compounds, about 450 (0.13%) were called active. No rule for the calls is given here. Only a sample is shown. Potency and affinity values are given separately.

Consider `CC(OC(=O)/C=C/c1cccc(C(F)(F)F)c1)C(=O)NC1CCCCC1C` (centres undefined), for which the inhibition under setting [1] was 3.48% (inactive).

`Cc1ccc(NC(=O)/C(C#N)=N/Nc2ccc(C(=O)O)cc2)c(C)c1`: the inhibition under setting [1] was 1.78% (inactive).

On to `CNC(=O)C(=O)Nc1ccc(C)cc1C`, for which the inhibition under setting [1] is 0.04% (inactive).

Consider `CCOC(=O)c1ccc(CC2S/C(=C(\C#N)C(C)=O)NC2=O)cc1` (centres undefined), for which the inhibition under setting [1] was 1.08% (inactive).

In the case of `CC(=O)/C(C#N)=C1\NC(=O)C(Cc2ccc(F)cc2)S1` (centres undefined), the inhibition under setting [1] was 9.23% (inactive).

Turning to `C/C(=N\N=C1\NC(=O)C(Cc2ccccc2)S1)c1ccccc1` (centres undefined), the inhibition under setting [1] is 1.26% (inactive).

For `CC(C)=N/N=C1/NC(=O)C(Cc2ccccc2)S1` (centres undefined), under setting [1], the inhibition is 2.54% (inactive).

Regarding `CN1CCN(c2ccc3nccnc3c2)CC1`, the inhibition under setting [1] is 0.19% (inactive).

For `CN1CCN(c2nc3cc(N4CCOCC4)ccc3s2)CC1`, the inhibition result under setting [1] is “inactive”.

In the case of `O=C1CNC(=O)/C(=C\c2ccc(F)cc2)N1`, the inhibition entry under setting [1] is “inactive”.

Consider `CCOC(=O)COc1cc2c3c(c(=O)oc2cc1C)CCCC3`, for which the inhibition under setting [1] is 1.83% (inactive).

On to `CCOC(=O)CSc1nnc(NC(=O)CN2CCCCC2)s1`, for which the inhibition entry under setting [1] is “inactive”.

On to `CC(=O)Nc1ccc(S(=O)(=O)N(C)CC(=O)OC(C)C(=O)NC2(C#N)CCCCC2)cc1` (centres undefined), for which, under setting [1], the inhibition is 0.4% (inactive).

For the compound `COc1ccc(NC(=O)COc2ccc(CNCCCN3CCOCC3)cc2OC)cc1`, the inhibition result under setting [1] was “inactive”.

For the compound `CCOc1cc(CNCCCN2CCOCC2)ccc1OCC(=O)NC(C)(C)C`, the inhibition under setting [1] was 0.44% (inactive).

Turning to `COc1ccc(N2CCN(CCCn3c(=S)[nH]c4ncccc4c3=O)CC2)cc1`, under setting [1], the inhibition is 26.7% (inactive).

With `CCCCn1c(=S)[nH]c2ncccc2c1=O`, the inhibition under setting [1] is 1.76% (inactive).

Consider `Cc1ccc2oc(=O)cc(/C=C/c3ccccc3)c2c1`, for which, under setting [1], the inhibition was 0.72% (inactive).

For `Cc1ccccc1C(=O)NN1C(=O)CSC1=S`, under setting [1], the inhibition is 0.35% (inactive).

`CCc1ccc(C2CC(=O)N(c3cccc(F)c3)C3=C2C(=O)OC3)cc1` (centres undefined): the inhibition result under setting [1] is “inactive”.

Take `Cc1cc(C)cc(NC(=O)[C@H](Cc2c[nH]c3ccccc23)NC(=O)[C@@H]2Cc3ccccc3CN2)c1`: the inhibition under setting [1] is 0.29% (inactive).

Regarding `CC(NC(=O)[C@H](Cc1c[nH]c2ccccc12)NC(=O)[C@@H]1Cc2ccccc2CN1)c1ccccc1` (some centres undefined), under setting [1], the inhibition result is “inactive”.

On to `Cc1cccc(NC(=O)[C@@H](CC(C)C)NC(=O)[C@@H]2Cc3ccccc3CN2)c1`, for which the inhibition entry under setting [1] was “inactive”.

Turning to `Cc1ccc(NC(=O)[C@H](NC(=O)[C@@H]2Cc3ccccc3CN2)c2ccccc2)c(C)c1`, the inhibition under setting [1] was 1.71% (inactive).

Regarding `COc1ccccc1CNC(=O)[C@H](Cc1c[nH]c2ccccc12)NC(=O)[C@@H]1Cc2ccccc2CN1`, the inhibition under setting [1] is 0.04% (inactive).

Take `CC(C)C[C@H](NC(=O)[C@@H]1Cc2ccccc2CN1)C(=O)Nc1ccc(C(C)C)cc1`: the inhibition under setting [1] was 0.75% (inactive).

Turning to `COc1ccc(CNC(=O)[C@H](Cc2c[nH]c3ccccc23)NC(=O)[C@@H]2Cc3ccccc3CN2)cc1`, under setting [1], the inhibition result is “inactive”.

On to `Cc1ccc(NC(=O)[C@H](Cc2ccccc2)NC(=O)[C@@H]2Cc3ccccc3CN2)c(C)c1`, for which, under setting [1], the inhibition is 1.94% (inactive).

Take `O=C(O)c1cc(S(=O)(=O)Nc2cccc(S(=O)(=O)N3CCCC3)c2)ccc1Cl`: under setting [1], the inhibition was 0.74% (inactive).

In the case of `Cc1ccc(C(=O)Nc2cccnc2Oc2ccc(Cl)cc2)cc1`, the inhibition under setting [1] was 7.89% (inactive).

With `O=C(O)c1ccc(Cl)c(S(=O)(=O)N(Cc2ccccc2)c2ccccc2Cl)c1`, under setting [1], the inhibition result was “inactive”.

With `CCC(O)CC(C(=O)NNc1ccccc1)C(=O)NNc1ccccc1` (centres undefined), the inhibition is 1.75% (inactive) (stronger effect = higher value) and 1.77% under setting [2].

With `COc1ccc(OCc2cc(/C=N\NC(=O)c3ccccc3)ccc2OC)cc1`, the inhibition under setting [1] is 7.93% (inactive).

Regarding `COc1cccc(NC(=O)[C@H](Cc2ccccc2)NC(=O)[C@@H]2Cc3ccccc3CN2)c1`, the inhibition under setting [1] was 2.9% (inactive).

Consider `COc1cccc(NC(=O)[C@H](CC(C)C)NC(=O)[C@@H]2Cc3ccccc3CN2)c1`, for which the inhibition under setting [1] is 0.34% (inactive).

On to `c1ccc(CSc2ncnc3c2ncn3C2CCCCO2)cc1` (centres undefined), for which the inhibition under setting [1] is 4.13% (inactive).

With `Fc1ccccc1CSc1ncnc2c1ncn2C1CCCCO1` (centres undefined), the inhibition under setting [1] is 4.89% (inactive).

With `CCOC(=O)C1CCC(=O)C1` (centres undefined), under setting [1], the inhibition is 0.89% (inactive).

Regarding `Cn1c(CN2CCCCC2)nc2cc(NS(=O)(=O)c3ccc(F)cc3)ccc21`, the inhibition under setting [1] was 0.17% (inactive).

With `C#CCN(C[C@@H]1[C@@H](OC(=O)Nc2cccs2)[C@@H](OC(=O)Nc2cccs2)Cn2c(=O)n(CCCCCC)c(=O)n21)S(=O)(=O)c1ccc(C)cc1`, under setting [1], the inhibition entry was “inactive”.

As for `C#CCN(C[C@@H]1[C@@H](OC(=O)NC2CC2)[C@@H](OC(=O)NC2CC2)Cn2c(=O)ccc(=O)n21)S(=O)(=O)c1ccc(C)cc1`, the inhibition under setting [1] was 0.49% (inactive).

As to `COc1ccc(-c2c3c(=O)n(C)c(=O)n(C)c3cn2Cc2cccnc2)cc1`, the inhibition (stronger effect = higher value) was 1.95% (inactive) and the inhibition under setting [2] is 1.55%.

Regarding `CC(C)=CCN1CCN(Cc2coc3ccc(C)cc3c2=O)CC1CCO` (centres undefined), the inhibition under setting [1] was 0.54% (inactive).

`Cc1ccc2nc(NC(=O)Cn3nc(C)c([N+](=O)[O-])c3C)sc2c1`: the inhibition under setting [1] was 5.1% (inactive).

On to `CN1CCN(C(=O)N2c3ccccc3C=Cc3ccccc32)CC1`, for which the inhibition under setting [1] was 0.28% (inactive).

On to `CN(C)CCCNC(=O)c1cc2sc3ccccc3c2s1`, for which, under setting [1], the inhibition was 0.94% (inactive).

For the compound `COCCNC(=O)c1cc2sc3ccccc3c2s1`, the inhibition under setting [1] was 3.33% (inactive).

Take `O=C1/C(=C/c2cccs2)SC(=S)N1CC(=O)N1CCCCC1CCO` (centres undefined): under setting [1], the inhibition was 2.22% (inactive).

Take `COC(=O)C/C=C/N(Cc1ccccc1OC)S(=O)(=O)CCl`: the inhibition result under setting [1] is “inactive”.

With `COc1ccc(NC2=C(NC(C)=O)C(=O)c3ccccc3C2=O)cc1`, the inhibition entry under setting [1] was “inactive”.

Take `CN(C)c1ccc(NC2=C(Cl)C(=O)c3ccccc3C2=O)cc1`: the inhibition under setting [1] was 2.81% (inactive).

For `O=C(Nc1ccc2ccccc2c1)c1ccccc1[N+](=O)[O-]`, the inhibition under setting [1] is 0.3% (inactive).

As for `O=C(NC(=S)NCCN1CCOCC1)c1cccc(Cl)c1`, under setting [1], the inhibition was 2.05% (inactive).

As to `O=S(=O)(NCC1CN(S(=O)(=O)c2c(F)cccc2F)C1)c1ccc2c(c1)OCCO2`, the inhibition under setting [1] was 0.08% (inactive).

Take `CC(=O)c1cccc(Nc2nc(=O)c3cccnc3s2)c1`: the inhibition under setting [1] is 3.68% (inactive).

As to `Cc1ccc(Nc2nc(=O)c3cccnc3s2)cc1`, the inhibition result under setting [1] was “inactive”.

For `COc1ccc(OC)c(Nc2nc(=O)c3cccnc3s2)c1`, under setting [1], the inhibition is 4.47% (inactive).

Turning to `CC(=O)c1ccc(Nc2nc(=O)c3cccnc3s2)cc1`, the inhibition under setting [1] is 2.57% (inactive).

As for `COCOCCn1cc(CN2CCS(=O)(=O)N(Cc3ccc(-c4cccc(CO)c4)cc3)C(CC(C)C)C2=O)nn1` (centres undefined), under setting [1], the inhibition was 6.1% (inactive).

Regarding `CCOC(=O)[C@@H]1[C@H]2COc3ccc(Br)cc3[C@@H]2N2C(=O)N(c3cccc(Cl)c3)C(=O)[C@]12C`, the inhibition entry under setting [1] was “inactive”.

With `CCOC(=O)C1=C(NC(=S)NC(=O)c2ccccc2)c2ccccc2CC1(C)CC` (centres undefined), the inhibition was 11.4% (inactive) (stronger effect = higher value) and 20.8% under setting [2].

With `CCOC(=O)C1=C(N)c2ccccc2CC1C(C)C` (centres undefined), the inhibition result under setting [1] is “inactive”.

`Cc1ccc(C(=O)N2CCN(c3ccccn3)CC2)cc1C`: the inhibition under setting [1] is 1.05% (inactive).

`CN1CCN(C(=O)c2ccc3c(c2)N(Cc2cccc(Cl)c2)C(=O)c2ccccc2S3(=O)=O)CC1`: under setting [1], the inhibition result is “inactive”.

Turning to `Cc1ccc(C)c(CN2C(=O)c3ccccc3S(=O)(=O)c3ccc(C(=O)N4CCN(C)CC4)cc32)c1`, the inhibition under setting [1] was 0.5% (inactive).

On to `O=C(c1ccc2c(c1)N(Cc1ccc(F)cc1)C(=O)c1ccccc1S2(=O)=O)N1CCN(c2ccccn2)CC1`, for which the inhibition under setting [1] is 8.23% (inactive).

For the compound `CC(=O)C(=Nc1cccc(Cl)c1)NNc1ccccc1C`, under setting [1], the inhibition result is “inactive”.

In the case of `CC(=O)Nc1ccc(C(=O)OCC(=O)c2cccc([N+](=O)[O-])c2)cc1`, the inhibition under setting [1] was 0.91% (inactive).

In the case of `O=C(C[n+]1cccc(NC(=O)c2ccccc2)c1)c1cccc([N+](=O)[O-])c1`, the inhibition result under setting [1] is “inactive”.

As to `CCOC(=O)C1=C(COC(=O)c2cccc(NC(C)=O)c2)NC(=O)NC1C` (centres undefined), under setting [1], the inhibition was 1.96% (inactive).

`C#CCn1c(S(=O)(=O)Cc2ccccc2Cl)nc(-c2ccccc2)c1-c1ccccc1`: under setting [1], the inhibition was 1.45% (inactive).

In the case of `C#CCn1c(S(=O)(=O)Cc2ccc(OC)cc2)nc(-c2ccccc2)c1-c1ccccc1`, the inhibition under setting [1] is 0.79% (inactive).

In the case of `CCOC(=O)Cn1c(S(=O)(=O)Cc2cccc(F)c2)nc(-c2ccccc2)c1-c1ccccc1`, the inhibition under setting [1] is 3.2% (inactive).

Consider `CCOC(=O)Cn1c(S(=O)(=O)Cc2ccc(F)cc2)nc(-c2ccccc2)c1-c1ccccc1`, for which the inhibition under setting [1] was 5.03% (inactive).

On to `COC(=O)c1ccccc1-c1ccc(/C=N/Nc2nc(N3CCCC3)nc(N3CCCC3)n2)o1`, for which the inhibition under setting [1] was 9.1% (inactive).

For `COc1ccc(S(=O)(=O)N2CCCc3ccccc32)cc1OC`, the inhibition result under setting [1] is “inactive”.

`Cc1c(OCC(=O)N(C)C)ccc2c(-c3ccccc3)cc(=O)oc12`: the inhibition under setting [1] is 2.42% (inactive).

Regarding `Cn1cccc1C(=O)NC(=O)COC(=O)c1ccc(S(C)(=O)=O)cc1`, the inhibition under setting [1] was 1.82% (inactive).

Consider `CCOC(=O)c1cc(-c2ccccc2)sc1NC(=O)C(C)(C)C`, for which the inhibition under setting [1] was 0.72% (inactive).

For the compound `O=C(Nc1sc(-c2ccccc2)cc1C(=O)O)c1ccccc1`, the inhibition entry under setting [1] is “inactive”.

As for `COC(=O)C1=C(CSCc2ccccc2)NC(=O)NC1c1cc(C)ccc1C` (centres undefined), under setting [1], the inhibition is 1.95% (inactive).

In the case of `CCC(C)(C)NC(=S)Nc1ccc(-c2nc3ccc(C)cc3s2)cc1`, the inhibition under setting [1] is 1.78% (inactive).

Take `CNC(=S)Nc1ccc(-c2nc3ccc(C)cc3s2)cc1`: under setting [1], the inhibition is 5.72% (inactive).

For the compound `CCOC(=O)c1c(C)oc(NC(=O)CCl)c1C(=O)OCC`, under setting [1], the inhibition is 1.19% (inactive).

In the case of `Cc1nn(Cc2ccc(Cl)cc2)c(C)c1NC(=O)c1cc(C(C)C)on1`, the inhibition under setting [1] is 0.91% (inactive).

In the case of `Cc1cc(C(=O)Nc2c(C)nn(Cc3ccccc3Cl)c2C)no1`, the inhibition under setting [1] is 1.51% (inactive).

In the case of `CNC(=O)c1cc(S(=O)(=O)Nc2ccc3c(c2)OCCO3)ccc1C`, the inhibition under setting [1] was 0.34% (inactive).

With `C#CCOCCOCCOCCNc1nc(OC)nc(N2CCN(C(=O)[C@H](CCC(=O)O)n3cc(C(N)CO)nn3)CC2)n1` (some centres undefined), under setting [1], the inhibition was 1.77% (inactive).

For `CN1CCN(CC(=O)Nc2cc(N3CCOCC3)ccc2[N+](=O)[O-])CC1`, under setting [1], the inhibition is 0.32% (inactive).

For the compound `Cc1c(CCO)c(=O)[nH]n1S(=O)(=O)c1ccc(F)cc1`, under setting [1], the inhibition result was “inactive”.

On to `Cc1c(CCO)c(=O)[nH]n1C(=O)c1ccc(F)cc1`, for which, under setting [1], the inhibition is 0.71% (inactive).

One may read the inhibition as the relative decrease from the control value, in per cent.
